Data published in PubChem BioAssay (NCATS).
Records with an inconclusive call do not appear. Active and inactive are the calls of the source. Calls come from the whole dose curve; as a rule, active = well fitted curve in the direction sought with a large enough effect; inconclusive = small, poorly fitted or top-dose-only effect, or another doubt; inactive = no such curve, though single readings can be large; an effect the other way counts as inactive or inconclusive. *1 amine or outer side, *2 acyl side, *3 side chain or, on linkers, in order; H or OH if unused. Where a SMILES comes first, the peptide text is derived from it. Bridges are numbered along the chain shown (N, C = ends). [ ]: non-standard residue; d: D form. The star is where a group is joined. ξ: configuration not given here. ξhTyr(3S-OH,4S-OH,3'-OSO3H) = NC(C(=O)O)[C@H](O)[C@@H](O)c1ccc(O)c(OS(=O)(=O)O)c1; Orn(4R-OH,5R-OH) = O=C([C@H](C[C@@H](O)[C@@H](O)N[*:3])N[*:1])[*:2]; X2 = CCCCCOc1ccc(-c2cc(-c3ccc(C(=O)*)cc3)no2)cc1; X3 = C[C@H]1CN([*:1])C(C(=O)[*:2])[C@H]1O; ξGln(3R-OH) = NC(=O)C[C@@H](O)C(N)C(=O)O; ξPro(4R-OH) = O=C(O)C1C[C@@H](O)CN1; ξThr(3R) = C[C@@H](O)C(N)C(=O)O; Hexanoyl = CCCCCC(=O)*

Assays:
[1] = test system: Zika virus NS2B-NS3 protease (unlinked complex); test: Confirmatory screen GU AMC qHTS for Zika virus inhibitors (AID 1347153); note: nearly all actives have a fitted effect of over 70% in size;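 for Potency: enzyme at 25 nM with substrate at 10 µM below its Km of 18.3 µM; potency is the fitted concentration of half-maximal effect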
Summary of the method: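 Fluorescence change (ex 340/em 450 nm) over 15 min, ~20% substrate conversion, normalized to no-inhibitor and no-enzyme controls, then Hill-fitted. Unlinked protease at 25 nM; AMC peptide 10 µM.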

[2] = Confirmatory screen GU Rhodamine qHTS for Zika virus inhibitors qHTS (AID 1347157); note: nearly all actives have a fitted effect of over 70% in size; note: potency is the fitted concentration of half-maximal effect
Summary of the method: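 Percent inhibition came from the 15-min rise in Rhodamine110 fluorescence (1.5 microM substrate, ~15% conversion), normalized to no-inhibitor and no-enzyme wells and Hill-fitted. Unlinked protease, 25 nM, pH 8.0 Tris buffer; compounds up to 114 microM, 15-min preincubation.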

[3] = ZIKV-mCherry secondary qHTS for Zika virus inhibitors (AID 1347158); note: potency is the fitted concentration of half-maximal effect
Summary of the method: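 This orthogonal imaging screen measured ZIKV-mCherry infection of Vero cells exposed to compound, MOI 1, 48-72 h. Percent infection came from segmented nuclei scored mCherry-positive above 3 SD of negative controls.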

[4] = test system: Zika virus NS2B-NS3 protease (unlinked complex); test: Primary screen GU Rhodamine qHTS for Zika virus inhibitors: Unlinked NS2B-NS3 protease assay (AID 1347159); note: nearly all actives have a fitted effect of over 60% in size; note: potency is the fitted concentration of half-maximal effect
Summary of the method: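 Enzyme 25 nM in Tris-HCl pH 8.0 + 0.01% Tween 20; compounds up to 114 microM, 15 min RT dark; + Rhod110 substrate 1.5 microM; read t0 and 15 min; delta fluorescence → % inhibition → 4-parameter Hill fit.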

[5] = test system: Zika virus NS2B-NS3 protease (linked construct); test: Primary screen NINDS Rhodamine qHTS for Zika virus inhibitors (AID 1347160); note: nearly all actives have a fitted effect of over 55% in size; note: potency is the fitted concentration of half-maximal effect
Summary of the method: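 Enzyme (25 nM, linked NS2B-NS3) was preincubated 15 min with compound in 10 mM Tris-HCl pH 8.0, 0.01% Tween 20. Rhodamine110 substrate (1.5 microM) was then added and fluorescence read at start and after 15 min.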

[6] = Confirmatory screen NINDS Rhodamine qHTS for Zika virus inhibitors (AID 1347161); note: nearly all actives have a fitted effect of over 60% in size; note: potency is the fitted concentration of half-maximal effect
Summary of the method: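 Aprotinin served as in-plate control. Conditions: 25 nM linked NS2B-NS3, pH 8.0 Tris buffer, titrated compounds, 15 min preincubation and 15 min reaction with 1.5 microM Rhod110 substrate at room temperature.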

[7] = test system: Zika virus NS2B-NS3 protease (linked); test: 384 well plate NINDS AMC confirmatory qHTS for Zika virus inhibitors (AID 1347163); note: nearly all actives have a fitted effect of over 50% in size; note: potency is the fitted concentration of half-maximal effect
Summary of the method: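 Enzyme (5, 30 or 60 nM final) first met test compounds for ~15 min. The AMC-tagged peptide Ac-VKTGKR-AMC followed at 30 microM. Fluorescence was then recorded at 25 min and scaled against no-enzyme and no-inhibitor wells.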

[8] = test system: Zika virus NS2B-NS3 protease (linked construct); test: 384 well plate NINDS Rhodamine confirmatory qHTS for Zika virus inhibitors (AID 1347164);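 note: fluorescence from protease cleavage of Ac-LKRR-rhodamine 110 substrate; nearly all actives have a fitted effect of over 65% in size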; note: potency is the fitted concentration of half-maximal effect
Summary of the method: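 Linked NS2B-NS3 protease (final 5, 30 or 60 nM) preincubated ~15 minutes with compounds, then 10 microM Ac-LKRR-Rhodamine 110 added. Fluorescence (485/538 nm) read after 25 minutes at room temperature, normalized to no-enzyme and no-inhibitor controls.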

[9] = test system: Zika virus NS2B-NS3 protease (linked construct); test: Confirmatory screen NINDS AMC qHTS for Zika virus inhibitors (AID 1347152); note: nearly all actives have a fitted effect of over 70% in size; note: potency is the fitted concentration of half-maximal effect
Summary of the method: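 Linked NS2B-NS3 protease, 1 nM, in 10 mM Tris-HCl pH 8.0, 0.01% Tween 20; compounds preincubated 15 min at room temperature. Nle-KRR-AMC 10 microM (Km 18.3 µM); 15-min fluorescence change (340/450 nm) fitted to 4-parameter Hill.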

[10] = test system: Zika virus NS2B-NS3 protease; test: Primary screen GU AMC qHTS for Zika virus inhibitors (AID 1347154); note: nearly all actives have a fitted effect of over 70% in size
Summary of the method: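 Fluorogenic AMC-substrate cleavage by noncovalent NS2B-NS3 protease complex (25 nM, pH 8.0 Tris buffer with Tween 20) followed for 15 minutes at room temperature (~20% conversion). Percent inhibition from ex340/em450 signal change, fitted by 4-parameter Hill equation.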

| Compound | Potency [1] | Potency [2] | Potency [3] | Potency [4] | Potency [5] | Potency [6] | Potency [7] | Potency [8] | Potency [9] | outcome [10] |
| --- | --- | --- | --- | --- | --- | --- | --- | --- | --- | --- |
| Cc1ccccc1NC(=O)Nc1ccc(CN2C(=O)N([C@@H](CC(C)C)C(=O)N[C@@H](CC(=O)O)c3ccccc3)C(=O)C2(C)C)cc1 | inactive | 35 µM (active) | inactive | 31.6 µM (active) | 7.08 µM (active) | 27.8 µM (active) | 10 µM (active) | inactive | – | – |
| CCC(C)/C=C(C)/C=C/C1=CC2=CC(=O)C(C)(O)C(OC(C)=O)C2CO1 (stereo not given) | – | 30.6 µM (active) | – | 14.1 µM (active) | inactive | 34.3 µM (active) | – | – | – | – |
| CCc1nnc(NS(=O)(=O)c2ccc(NC(=S)NC(=O)/C=C/c3ccc(F)cc3)cc2)s1 | – | 2.78 µM (active) | – | 3.16 µM (active) | 3.16 µM (active) | 2.78 µM (active) | – | – | 19.7 µM (active) | – |
| Cc1cc(C)c2nc(-c3ccccn3)cc(C(=O)Nc3ccc(S(=O)(=O)Nc4onc(C)c4C)cc3)c2c1 | – | 2.78 µM (active) | inactive | 2 µM (active) | 2.24 µM (active) | 3.12 µM (active) | 5.01 µM (active) | 3.98 µM (active) | 22.1 µM (active) | – |
| O=C(O)C1(c2ccc(-c3ccc(Cl)c(Cl)c3)c(F)c2)CC1 | 44.1 µM (active) | 11.1 µM (active) | – | 7.94 µM (active) | 8.91 µM (active) | 6.98 µM (active) | 14.1 µM (active) | – | 44.1 µM (active) | – |
| O=C1NC(=O)/C(=C/c2cccc(C(F)(F)F)c2)S1 | – | 4.41 µM (active) | – | 2.51 µM (active) | 3.55 µM (active) | 3.93 µM (active) | 100 µM (active) | 20 µM (active) | 17.5 µM (active) | – |
| C/C(=C\CCC(C)CCO)C(=O)OC[C@H]1O[C@@H](O[C@@H]2OC=C(C(=O)O)[C@H]3CC[C@](C)(O)[C@@H]23)C(O)[C@@H](O)C1O (stereo not given in full) | – | 4.29 µM (active) | – | 7.94 µM (active) | 5.62 µM (active) | 2.15 µM (active) | – | – | 13.6 µM (active) | – |
| CC(C)=CCC[C@@](C)(O)[C@H]1CC[C@]2(C)[C@@H]1[C@H](O)CC1[C@@]3(C)CC[C@H](O[C@@H]4O[C@H](CO)[C@@H](O)[C@H](O)[C@H]4O[C@@H]4O[C@H](CO)[C@@H](O)[C@H](O)[C@H]4O)C(C)(C)[C@@H]3CC[C@]12C (stereo not given in full) | – | 14.7 µM (active) | – | inactive | – | 16.5 µM (active) | – | – | – | – |
| C=C1C2CCC3CC2(CC(O)C2(O)C1CC(OC1OC(CO)C(O)C(O)C1O)C2(C)C)CC3(C)O (stereo not given) | – | – | – | 20 µM (active) | 8.91 µM (active) | 9.61 µM (active) | 35.5 µM (active) | 0.501 µM (active) | inactive | – |
| O=S(=O)(O)c1ccc(Nc2ncnc3c2ncn3[C@@H]2O[C@H](CO)[C@@H](O)[C@H]2O)cc1 | – | – | – | inactive | inactive | – | – | – | – | inactive |
| CCOc1ccc(-c2cc(NC(=O)c3c(F)cccc3F)c(C(=O)O)s2)cc1 | 27.8 µM (active) | 4.41 µM (active) | – | – | 5.01 µM (active) | 3.12 µM (active) | 7.08 µM (active) | 5.01 µM (active) | 17.5 µM (active) | – |
| CCCCCC(=O)N1CCC[C@H]1C(=O)N[C@@H](Cc1ccc(O)cc1)C(=O)OC (Hexanoyl-Pro-Tyr-OMe) | – | inactive | – | inactive | – | inactive | – | – | – | – |
| COc1cc2c(c(O)c1OC/C=C(\C)CC/C=C(/C)CCC=C(C)C)CN(C(CCC(=O)O)C(=O)O)C2=O (stereo not given) | 34.1 µM (active) | 3.41 µM (active) | 6.31 µM (active) | 2 µM (active) | 7.94 µM (active) | 2.71 µM (active) | 8.91 µM (active) | inactive | 27.1 µM (active) | – |
| CCCCCOc1ccc(-c2cc(-c3ccc(C(=O)N[C@H]4C[C@@H](O)[C@@H](O)NC(=O)C5[C@@H](O)[C@@H](C)CN5C(=O)C([C@H](O)CC(N)=O)NC(=O)C([C@H](O)[C@@H](O)c5ccc(O)c(OS(=O)(=O)O)c5)NC(=O)C5C[C@@H](O)CN5C(=O)C([C@@H](C)O)NC4=O)cc3)no2)cc1 (stereo partly drawn) (X2-[Orn(4R-OH,5R-OH)][ξThr(3R)][ξPro(4R-OH)][ξhTyr(3S-OH,4S-OH,3'-OSO3H)][ξGln(3R-OH)][X3]; lactam 1-C) | 21.5 µM (active) | 4.82 µM (active) | – | 2.24 µM (active) | 4.47 µM (active) | 4.29 µM (active) | – | – | 21.5 µM (active) | – |
| COc1cc(/C=C/c2ccccc2)c(C(=O)O)c(O)c1CC=C(C)C | 34.3 µM (active) | 3.06 µM (active) | – | 4.47 µM (active) | 10 µM (active) | 4.85 µM (active) | – | – | 34.3 µM (active) | – |
| O=C(Nc1ccccc1)Nc1ccc(-c2ccc(C(=O)C3CCCC3C(=O)O)cc2)cc1 (stereo not given) | 35 µM (active) | 4.94 µM (active) | – | 5.01 µM (active) | 3.55 µM (active) | 3.93 µM (active) | inactive | 11.2 µM (active) | 27.8 µM (active) | – |
| CC1C(O)C(O)C2C(C(=O)OCCc3ccc(O)cc3)=COC(O[C@@H]3O[C@H](CO)[C@@H](O)[C@H](O)[C@H]3O)C12 (stereo not given in full) | – | 8.57 µM (active) | – | – | 8.91 µM (active) | 15.2 µM (active) | – | 3.98 µM (active) | inactive | – |
